LDHA inh – blocks human lactate dehydrogenase A. P00338. purified LDHA, NADH/diaphorase-resazurin fluorescence; hits give low values. activity change, % (values are at about 110 or 230 µM). 480,000 compounds, 0.15% hits. AID 1347041; in the data active means activity change below about -30%; inconclusive means mostly about -25% to -30%;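 further: plate controls were DMSO wells for no effect and wells without enzyme for full effect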
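Human LDH5 at 2 nM final in Tris HCl pH 7.4 with 0.06 mM NADH and 0.2 mM pyruvate, reacted 5 minutes at room temperature. Remaining NADH coupled via diaphorase/resazurin; resorufin fluorescence read at 0 and 20 minutes, normalized to enzyme-free and DMSO wells.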
TSHR antagonist – antagonists of human thyroid stimulating hormone receptor | P16473 | activity change, negative = inhibition, % at 11.5 µM | 330,000 compounds, 0.2% hits | TSHR-expressing cells, TSH-stimulated cAMP HTRF, 2 h; hits give low values;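 active means activity change below a set negative limit, meaning inhibition stronger than a set level, cut at about -70% in these data; inconclusive means activity change between two set negative limits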; further: on the % scale 0 is the no-effect control and ±100 the full control effect
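Freshly harvested TSHR cells receive pin-tooled compound, then EC80 TSH at 4nM final. After 2 hours at 37 deg C, antibody in lysis buffer and cAMP-d2 are added; 30 minutes at ambient temperature precede the HTRF read.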
RGS4 inhibitor – human RGS4 inhibition; Transcreener GDP fluorescence polarization, RGS4-accelerated GTP hydrolysis; 390,000 compounds, 0.039% hits; Potency, µM (series often up to 114 µM), for inactives: at the top dose activity change, negative = inhibition, most hits filed as inhibitors; P49798; further: potency means the concentration at half of the fitted maximal effect; on the % scale 0 is the no-effect control and ±100 the full control effect; nearly all actives have a fitted effect of over 75% in size
Target sequence (P49798 whole entry, looked up): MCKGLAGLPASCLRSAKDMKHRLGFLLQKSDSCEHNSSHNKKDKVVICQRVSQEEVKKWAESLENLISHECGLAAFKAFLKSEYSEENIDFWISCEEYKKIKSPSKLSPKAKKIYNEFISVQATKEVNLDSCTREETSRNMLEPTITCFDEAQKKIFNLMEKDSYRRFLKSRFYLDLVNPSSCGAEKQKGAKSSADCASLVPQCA
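MLSMR compounds (23 nl, pin-transferred) preincubated 10 min at room temperature with a 500nM (2x) first reagent, then RGS4 at 900nM (2x) plus Transcreener GDP mix added; fluorescence polarization (620/688 nm) read before and after 90 min at 30 °C.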
Akt phos inh – blocks phosphorylation of Akt; Neuro2A IGF-stimulated pAkt S473 HTRF, 20 min; hits give low values; activity change, % for hits at 50 µM; 360,000 compounds, 0.32% hits; in the data active means activity change below about -80%; inconclusive means mostly about -51% to -80%; further: on the % scale 0 is the no-effect control and ±100 the full control effect
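Neuro2A cells in DMEM with 0.5% FBS, overnight at 37 deg C, given compound at single 50 µM final, then IGF (6 nM final) for 20 min at 37 deg C. Lysed; phospho-Akt Ser473 by HTRF after 24 h, 665/615 ratio.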
GRP78 ERSR act – inducers of ER stress response in human glioma cells. U87-MG GRP78 promoter luciferase reporter, 16 h. Potency, µM, for inactives: at the top dose activation, hits mostly activators. 420,000 compounds, 0.02% hits. AID 602332; further: potency means the concentration at half of the fitted maximal effect; series mostly up to about 76 µM; % of control where 0% means no effect; nearly all actives have a fitted effect of over 35% in size
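Stably transfected U87-MG glioma cells carrying a GRP78-based luciferase sensor; 16 h compound incubation. Luminescence end-point read 10 min after Bright-Glo addition at room temperature.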
TCR activator – T cell receptor activation; primary human leukocytes, anti-CD3, IL-2 HTRF, 48 h; Potency, µM (highest dose often 9.22 µM), for the others: at the highest dose activation of IL-2 secretion, most hits filed as activators; 330,000 tested, under 10 active; further: % of control where 0% means no effect
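Readout: HTRF IL-2, Eu-cryptate/d2 antibody pair, 320nm excitation, 665nm emission. Stimulus: a-CD3 beads, no co-stimulation. Cells: primary human leukocytes. Exposure: 48 hr with compound.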
* marks the source's active call; other numbers are inactive results; i = inactive; ? = inconclusive; . = not tested or not shown; ! = a repeat was not active; [ ] = another dose, or the depositor's remark. Compounds with a hit are over-represented: about 0.55% of the library has one in this group of screens. Unless noted, the call rests on the fitted dose curve; in most records, active means well fitted curve in the direction sought with a large enough effect; inconclusive means small, poorly fitted or top-dose-only effect, or another doubt; inactive means no such curve, though single readings can be large; an effect the other way counts as inactive or inconclusive.

SMILES	LDHA inh	TSHR antagonist	RGS4 inhibitor	Akt phos inh	GRP78 ERSR act	TCR activator
COCCNCCCOc1ccc(C(C)(C)c2ccccc2)cc1	-33*	21	32%	i	-7%	-12%[46.1 µM]
CC(=O)c1c(O)cc(O)cc1CC(=O)O	8	-9	-6%	i	-2%	-2%
COc1cccc(C2Nc3ccccc3C(=O)N2O)c1O (stereo not given)	9	-12	-14%	-118%*	2%	1%
CC1=C(C(=O)Nc2ccccc2F)C(c2ccco2)C(C#N)=C(SCC(=O)NC(C)(C)C)N1 (stereo not given)	9	.	.	.	.	.
Clc1ccc(-c2nc3ccccc3o2)cc1	2	.	.	.	.	.
CC1=C(C)/C(=N\OS(=O)(=O)c2ccc(C)cc2)C=CC1=O	37	16	?	i	-16%	0%[46.1 µM]
CC[n+]1c(C)ccc2ccccc21	8	.	.	.	.	.
Cc1ccc(Cl)cc1Nc1cc(Cl)c2nonc2c1[N+](=O)[O-]	12	.	.	.	.	.
Cc1ccc(-c2cc(C(=O)O)c3ccccc3n2)cc1	3	.	.	.	.	.
Cc1ccc(-c2cc(C(=O)O)c3ccc(Br)cc3n2)o1	13	.	.	.	.	.
COC(=O)C1=C(c2ccccc2)c2ccccc2S(=O)(=O)N1CC(=O)Nc1cc(Cl)ccc1C	4	.	.	.	.	.
Cc1ccc(-c2cc(C(=O)NCCN(C)C)c3cc(Br)ccc3n2)o1	1	.	.	.	.	.
CCCCNc1c(-c2cccc(-c3ccc(OC)cc3)c2)nc2ccc(C)cn12	-1	-83*	-11%	i	-9%	-9%
COc1cccc(S(=O)(=O)c2cc3ccc(OC)cc3oc2=O)c1	0	.	.	.	.	.
O=c1cc(-c2ccccc2)[nH]c2nc3ccccc3n12	-3	-18	-13%	-107%*	-4%	-3%
CC(NC(=O)c1ccc(S(=O)(=O)N(C)C)cc1)c1ccccc1 (stereo not given)	-5	-3	?	-90%*	-4%	-8%
COc1ccc(-c2csc(/C(C#N)=C\c3ccc(O)c([N+](=O)[O-])c3)n2)cc1OC	-5	-72*	32%	i	-7%	-7%
O=C(Nc1nncs1)C1c2ccccc2Oc2ccccc21	-10	-2	9%	-102%*	-4%	-1%
CC(C)(C)C1=Nn2c(nnc2-c2ccccn2)SC1	2	31	-42%	-111%*	1%	5%
N#CCOc1nc(N2CCOCC2)nc(N2CCOCC2)n1	-31*!	-2	-7%	i	-3%	11%
CCCCNc1c(-c2cccc(-c3ccc(OC)cc3)c2)nc2cc(C)ccn12	0	-22	4%	i	-7%	-8%
CCCCC/C=C\C/C=C\CCCCCCCC(=O)O[C@@H](CO)COC(=O)CCCCCCCCCCCCCCCCC	.	.	2.7µM*	.	-3%	.
COc1cc(NC(=O)c2ncoc2-c2ccc(OC)c(OC)c2)cc(OC)c1	7	.	.	.	.	.
C[n+]1c(/C=C/c2ccc(O)cc2)ccc2ccccc21	-1	-22	-31%	i	-1%	7%
C(=N\Nc1cccc2cccnc12)/c1c[nH]c2ccccc12	15	.	.	.	.	.
Cc1ccc(C(=O)Nc2nnc(-c3ccco3)o2)cc1Br	0	.	.	.	.	.
COc1ccccc1OC(C(=O)NC1CC1)c1ccccc1 (stereo not given)	-30*	.	.	.	.	.
Cc1cc(C(=O)NCc2ccco2)c2cccc(-c3ccccc3)c2n1	1	.	.	.	.	.
COc1ccc(-c2ccc(CCC(=O)NC3CCCCC3)o2)cc1	4	.	.	.	.	.
CC(C)CCN1CN(S(=O)(=O)c2cccs2)c2nc3ccccc3nc21	-3	7	-8%	-107%*	1%	-3%

From PubChem BioAssay
